An excerpt weighted towards active compounds, which were near 0.96% of everything screened.
Fluorescein autfl = qHTS Assay for Spectroscopic Profiling in Fluorescein Spectral Region. 59,000 compounds, 0.91% hits. Compound autofluorescence, 480/540 nm, fluorescein-equivalent; active compounds read high. max fluorescein-equivalent concentration, M; in the data active = max fluorescein-equivalent concentration above about 10 nM; inconclusive = between about 1.1 nM and that limit
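Autofluorescence profiling; 100 mM Tris, pH 8.0; incubation 15 min at RT; ex/em 480/540 nm; result as fluorescein-equivalent concentration.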
Texas Red fluor = qHTS Assay for Spectroscopic Profiling in Texas Red Spectral Region. Compound fluorescence, Texas Red channel, 547/618 nm; active compounds read high. max dye-equivalent concentration, M. 59,000 compounds, 0.06% hits. AID 587, 2007; in the data active = max dye-equivalent concentration above about 10 nM; inconclusive = between about 1.1 nM and that limit
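Dye-equivalent concentrations come from scaling compound signal (ex 547, em 618 nm) to six Texas Red standard concentrations run on every plate, after 15 min room-temperature incubation in pH 8.0 Tris (100 mM).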
A488 autofl = qHTS Assay for Spectroscopic Profiling in A488 Spectral Region; compound autofluorescence, A488 spectral region, dye equivalency; Compound Type: qHTS ECL - MLSMR; max dye equivalency, M; 59,000 compounds, 0.1% hits; AID 591, 2007
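Compound autofluorescence was read in 100 mM Tris pH 8.0 after 15 min at room temperature, ex 480 nm/em 540 nm. Intensities were converted to A488 dye-equivalent concentration using an on-plate six-point A488 standard curve.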
A647 autofl = qHTS Assay for Spectroscopic Profiling in A647 Spectral Region. Compound fluorescence, A647 channel (570/671 nm), Tris buffer. max dye-equivalent concentration, M. 59,000 tested, under 10 active. AID 592, 2007;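 also: values scaled relative to a standard on each plate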
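Spectral profiling of library compounds in pH 8.0 Tris: 15 min room-temperature incubation, single ex/em pair (570/671 nm), response normalized to Alexa 647 equivalents.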
Rhodamine fluor = qHTS Assay for Spectroscopic Profiling in Rhodamine Spectral Region; Rhodamine-region fluorescence, 547/598 nm, Tris buffer; active compounds read high; 59,000 compounds, 0.05% hits; AID 594, 2007; max dye-equivalent concentration, M; in the data active = max dye-equivalent concentration above about 11 nM; inconclusive = between about 1.1 nM and that limit
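Steps: pin-transfer compounds into pH 8.0 Tris (100 mM), hold 15 min at room temperature, image with a 547/598 nm filter pair, and convert intensities to rhodamine-equivalent concentration using a six-point on-plate rhodamine series.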
Resorufin autofl = qHTS Assay for Spectroscopic Profiling in Resorufin Spectral Region; 59,000 compounds, 0.04% hits; max dye-equivalent concentration, M; Compound fluorescence, resorufin region 547/598 nm, buffer; active compounds read high
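Dye-equivalent concentration values derive from comparing each well's 547/598 nm fluorescence against resorufin standards included on every plate. Incubation was 15 min at room temperature in 100 mM Tris, pH 8.0.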
Active calls of the source: *; i = inactive; ? = inconclusive. Unless noted, no rule for the calls is given here.

SMILES	Fluorescein autfl	Texas Red fluor	A488 autofl	A647 autofl	Rhodamine fluor	Resorufin autofl
CCOC(=O)N1CCN(C2=Nc3cccc4cccc2c34)CC1	4.8e-08M*	i	?	1e-09	i	i
CCNc1cccc2c1C(=O)N(C)C2=O	2.69e-07M*	i	1.28e-08M*	5.08e-08	i	i
CC(C)(C)NC[C@H](O)c1cc(O)cc(O)c1	?	i	i	1.3e-09	i	i
O=C1CCCc2c1cc(C(=O)Nc1ccc(Cl)cn1)c(=O)n2-c1ccccc1	i	i	i	9.4e-09	i	i
Cc1noc(C)c1-c1nccc(NCc2cccs2)n1	i	i	i	6.9e-09	i	i
O=C(O)c1ccc2c3c(ncnc13)-c1ccccc1C2=O	1.35e-08M*	?	i	5.9e-09	i	i
COc1cc(/C=C/C2=NC(=O)C(C)(C)O2)ccc1O	2.98e-08M*	i	i	1e-09	i	i
Cn1c(=O)[nH]c(=O)c2c1nc(NCc1ccccc1)n2CC(O)c1ccccc1 (configuration not stated)	3.56e-08M*	i	?	1e-09	i	i
c1ccc(CC2CCN(c3nc4ccccc4n4nnnc34)CC2)cc1	?	i	i	3.27e-08	i	i
Cc1nc(NCCCn2ccnc2)c2ccccc2n1	?	i	i	8.4e-09	i	i
CNC(=O)c1cc2ccc(OC)cc2oc1=O	1.66e-08M*	i	i	1e-09	i	i
N#C[C@@H](Cc1ccc(O)c(O)c1)C(=O)N1CCc2ccccc21	?	i	i	2.21e-08	i	i
C=C[C@H]1CN2CC[C@@H]1C[C@@H]2[C@@H](O)c1ccnc2ccc(OC)cc12	?	i	i	4.8e-08	i	i
CN(C)c1ccc(/C=C/c2ccncc2)cc1	1.15e-08M*	i	i	2.56e-08	i	i
CC(=O)N1CCN(c2ccc(N=Cc3c(O)n(Cc4ccccc4)c(=O)[nH]c3=O)cc2)CC1	1.89e-08M*	i	i	6.2e-09	i	i
C/C(=C\COc1cc(=O)[nH]c2ccccc12)CC[C@@H](O)C(C)(C)O	i	i	i	1e-09	i	i
CCN1CC=C2C(C#N)=C(N)C(C#N)(C#N)C(CCc3ccccc3)C2C1 (configuration not stated)	1.3e-07M*	i	?	1e-09	i	i
CC[C@@H]1CN2CCc3cc(OC)c(OC)cc3[C@H]2C[C@@H]1C[C@@H]1NCCc2cc(OC)c(OC)cc21	?	i	i	6.45e-08	i	i
CCOc1ccc(C2C(C#N)=C(N)SC(N)=C2C#N)cc1OC	?	i	i	3.78e-08	i	i
Nc1nc2c(nc(Br)n2[C@@H]2O[C@H]3COP(=O)(O)O[C@@H]3[C@H]2O)c(=O)[nH]1	?	i	i	7.31e-08	i	i
O=C(NCc1ccco1)c1cccnc1-c1nc2ccccc2s1	3.5e-08M*	i	?	2.2e-08	i	i
CC#C[C@@]1(O)CC[C@@H]2[C@@H]3CCC4=CC(=O)CCC4=C3[C@@H](c3ccc(N(C)C)cc3)C[C@]21C	i	i	i	3e-09	i	i
CN1C(=O)c2cccc(N(C)C)c2C1=O	?	i	i	2.61e-08	i	i
CN(C)c1ncc2nc(-c3cccs3)c(=O)n(CCC#N)c2n1	3.65e-08M*	i	?	9.3e-09	i	i
COc1cc(OC)cc([C@H](CNc2ncnc3c2ncn3[C@@H]2O[C@@H](CO)[C@H](O)[C@@H]2O)c2ccccc2C)c1	?	i	i	3.33e-08	i	i
SMILES	Fluorescein autfl	Texas Red fluor	A488 autofl	A647 autofl	Rhodamine fluor	Resorufin autofl
CC1CN(c2nc3ccccc3nc2C(C#N)C(=O)NCc2ccc3c(c2)OCO3)CC(C)O1 (configuration not stated)	1.14e-07M*	i	?	1e-09	i	i
Cc1cc(OCc2nc(N)nc(N)c2-c2ccc(Cl)c(Cl)c2)ccc1[N+](=O)[O-]	i	i	i	9.3e-09	i	i
O=C(Nc1ccccc1)N1CCCC2(CCN(C(=O)c3cc(C(F)(F)F)cc(C(F)(F)F)c3)CC2)C1	i	i	i	1e-09	i	i
CC1CCN(c2nc3ccccc3nc2C(C#N)C(=O)NC2CCCCC2)CC1 (configuration not stated)	1.43e-08M*	i	i	1.9e-09	i	i
O=S(=O)(Nc1nc2ccccc2nc1N1CCN(c2ccccn2)CC1)c1ccc(Cl)cc1	1.7e-08M*	i	i	1e-09	i	i
COc1ccc(CNC(=O)C(C#N)c2nc3ccccc3nc2N2CCN(C)CC2)cc1 (configuration not stated)	i	i	i	1.5e-09	i	i
CCC[C@@H]1O[C@@H]2C[C@@H]3[C@@H]4CCC5=CC(=O)C=C[C@@]5(C)[C@H]4[C@H](O)C[C@@]3(C)[C@@]2(C(=O)CO)O1	i	?	i	1.4e-09	i	i
CC(C)(C)c1ccc(OCC(=O)O)c(Cl)c1	?	i	i	1.99e-08	i	i
N[C@@H](CSCc1ccc(I)cc1)C(=O)O	i	?	i	4.1e-09	i	i
Cc1ccc(C)n1Cc1ccc(C(=O)O)cc1	1.07e-08M*	i	i	?	i	i
CCCCNc1c(CN)cnc2cc(Cl)ccc12	?	i	i	1e-09	i	i
CCOC(=O)N1CCN(c2ccc(Cl)c(Cl)c2)CC1	i	i	i	2.4e-09	i	i
N#CC(C(=O)NC1CC1)c1nc2ccccc2nc1N1CCN(C/C=C/c2ccccc2)CC1 (configuration not stated)	1.29e-07M*	i	?	1e-09	i	i
N[C@@H](Cc1[nH]nc2ccccc12)C(=O)O	1.14e-08M*	i	i	2.3e-09	i	i
Cc1cc(-c2ccco2)c(C#N)c2nc3ccccc3n12	1.58e-07M*	i	?	1e-09	i	i
CS(=O)(=O)N1CCC[C@@]2(CCN(c3ccccc3)C2)C1	i	i	i	1e-09	i	i
CCOC(=O)SC1=N/C(=C\c2ccc(N(C)C)cc2)C(=O)S1	1.01e-08M*	i	i	1e-09	i	i
